According to PubChem BioAssay AID689 (Sanford-Burnham Center for Chemical Genomics, 2007):
Screen size: about 62,000 compounds; about 80 (0.1%) were called active. The rule behind the calls is not given here. Not all results are given here. Entries with a potency or affinity are not part of this list.

Target: Ephrin type-A receptor 4 (Mus musculus) (UniProt Q03137)
Experiment: EphA4 ligand-binding antagonists – biochemical, colorimetric, mouse EphA4, primary screen (AID 689)
Settings: EphA4-AP binding to KYL peptide, pNPP A405, at 10 µM, stronger effect = higher value

Sequence of Ephrin type-A receptor 4 (Mus musculus) (Q03137 whole entry, looked up): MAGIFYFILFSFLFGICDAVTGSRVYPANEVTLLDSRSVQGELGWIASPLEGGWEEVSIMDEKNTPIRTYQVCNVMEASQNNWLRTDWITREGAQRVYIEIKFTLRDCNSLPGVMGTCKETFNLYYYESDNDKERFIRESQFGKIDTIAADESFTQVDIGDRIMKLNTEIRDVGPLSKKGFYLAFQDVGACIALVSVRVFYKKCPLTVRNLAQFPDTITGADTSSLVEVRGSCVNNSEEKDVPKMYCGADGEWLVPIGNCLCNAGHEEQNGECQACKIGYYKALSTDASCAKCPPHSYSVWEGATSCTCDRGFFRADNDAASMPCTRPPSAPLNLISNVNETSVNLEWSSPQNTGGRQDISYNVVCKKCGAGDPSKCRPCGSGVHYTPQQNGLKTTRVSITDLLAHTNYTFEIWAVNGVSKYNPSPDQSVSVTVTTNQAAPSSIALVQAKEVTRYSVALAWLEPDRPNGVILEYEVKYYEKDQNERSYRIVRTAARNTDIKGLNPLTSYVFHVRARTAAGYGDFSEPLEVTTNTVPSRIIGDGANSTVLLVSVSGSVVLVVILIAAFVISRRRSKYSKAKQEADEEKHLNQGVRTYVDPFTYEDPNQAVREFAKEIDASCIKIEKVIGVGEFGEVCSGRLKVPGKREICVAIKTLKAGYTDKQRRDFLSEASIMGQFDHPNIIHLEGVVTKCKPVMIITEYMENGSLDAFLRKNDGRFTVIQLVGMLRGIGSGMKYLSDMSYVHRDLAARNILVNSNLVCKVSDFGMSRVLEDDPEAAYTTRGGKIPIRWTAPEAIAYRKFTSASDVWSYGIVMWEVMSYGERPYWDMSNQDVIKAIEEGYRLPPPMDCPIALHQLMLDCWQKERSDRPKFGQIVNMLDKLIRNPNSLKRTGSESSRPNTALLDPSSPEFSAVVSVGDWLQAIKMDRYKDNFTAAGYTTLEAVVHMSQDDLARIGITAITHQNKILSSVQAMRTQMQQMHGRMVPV

inhibition, inactive:
O=C(NC1CCCCCCC1)C1CCCN(S(=O)(=O)c2cnc[nH]2)C1 (stereo not given) -3.1%
COc1ccc(C)cc1NC(=O)C1CC(=O)N(Cc2ccco2)C1 (stereo not given) -16.4%
O=C1CCCC2=C1C(c1ccco1)Nc1ccc(C(=O)c3ccccc3)cc1N2 (stereo not given) -4.7%
O=C1CCCC2=C1C(c1cccs1)Nc1ccc3ncccc3c12 (stereo not given) -5.1%
CC1(C)N=C(c2ccc(Cl)cc2Cl)C(=O)N1 -8.8%
CCOc1ccccc1NC(=S)N1CCC(NC(=O)NC23CC4CC(CC(C4)C2)C3)CC1 -4.6%
O=C(c1ccc2c(c1)OCO2)N1CCC(CN2C(=O)c3cccc4cccc(c34)C2=O)CC1 -13.5% [this sample at 5 µg/mL]
Cc1ccc2nc(NC3=NCN(Cc4ccccc4)CN3)nc(C)c2c1 1.1%
O=C1/C(=C\c2ccc(-c3ccccc3Cl)o2)SC(=S)N1Cc1ccccc1 18.2% [this sample at 5 µg/mL]
CN1C(=O)/C(=C2\SC(=S)N(CC3CCCO3)C2=O)c2ccccc21 (stereo not given) -3.2%
Cc1ccccc1OCC(=O)Nc1ccc2c(c1)Cc1ccccc1-2 -9.2%
Cc1c(NC(=S)N/N=C/c2ccc(O)cc2)c(=O)n(-c2ccccc2)n1C -1.6%
Cc1c(NC(=O)CC(=O)Nc2c(C)n(C)n(-c3ccccc3)c2=O)c(=O)n(-c2ccccc2)n1C 0.3%
COc1ccccc1-c1nnc2n1N=C(c1ccc(O)c(O)c1)CS2 -9.2%
COc1cc(/C=c2\sc3nc4ccccc4n3c2=O)ccc1OS(=O)(=O)c1ccccc1 10.7% [this sample at 5 µg/mL]
COc1cc(/C=c2\sc3nc4ccccc4n3c2=O)ccc1OCCOc1ccccc1 -2.3% [this sample at 5 µg/mL]
COCCNC(=O)CN(C(=O)CCC(=O)Nc1nccs1)c1ccccc1OC -10.3%
CN1/C(=C\C=Nc2ccccc2)C(C)(C)c2ccccc21 4%
CCN1C(=O)/C(=C/C=C2/SCCN2C)SC1=S -7.6%
CN1/C(=C\C=[N+](C)c2ccccc2)C(C)(C)c2ccccc21 -36.4%
CCN1C(=O)/C(=C\c2cccc(C)c2)SC1=S -1.5% [this sample at 5 µg/mL]
COc1ccc(C(=O)NCCCn2ccnc2)cc1 3%
O=C(Nc1ccccc1)N1CCC(C(=O)N2CCN(S(=O)(=O)c3cccc(F)c3)CC2)CC1 -6.6%
COc1ccc(OC)c(NC(=O)CN(c2ccccc2)S(=O)(=O)c2ccccc2[N+](=O)[O-])c1 -12.2% [this sample at 5 µg/mL]
CCOC(=O)C1CCCN(C(=O)COc2ccccc2O)C1 (stereo not given) -0.6%
COCCN(Cc1cc2cc3c(cc2nc1Cl)OCO3)C(=O)Nc1ccccc1OC -13.8%
CCN(CC)CCCN(Cc1cc2cc3c(cc2[nH]c1=O)OCCO3)C(=O)Nc1ccc(F)cc1 9.2%
Cc1ccc(-n2ncnc2-c2cccc(Cl)c2)cc1Cl 0.3% [this sample at 5 µg/mL]
COc1ccccc1-c1c(C(F)(F)F)oc2c(CN3CCCC3)c(O)ccc2c1=O -1.3% [this sample at 5 µg/mL]
O=C1SC(c2ccccc2)=N/C1=C/c1ccco1 -12.4%
CCCSC1=N/C(=C\c2ccsc2)C(=O)S1 -0.1%
COc1ccc(-c2nnc3n2N=C(C)CS3)cc1OC -3.7%
N#CC(C(=O)OC1CCCCC1)c1nc2ccccc2nc1N1CCOCC1 (stereo not given) -17.3%
CCC(CC)COC(=O)C(C#N)c1nc2ccccc2nc1N1CCOCC1 (stereo not given) 48.9%
CC1CCN(c2nc3ccccc3nc2C(C#N)C(=O)OC2CCCCC2)CC1 (stereo not given) 42.2%
COCCOC(=O)C(C#N)c1nc2ccccc2nc1N1CCCC1 (stereo not given) 20.7%
C=CCN1C(=O)[C@]2(c3ccccc31)C1CCCC=C1C(C#N)=C(N)C2(C#N)C#N (stereo not given in full) -6.6%
CC(=O)Nc1ccc(S(=O)(=O)N2CCN(C34CC5CC(CC(C5)C3)C4)CC2)cc1 -1.8%
COc1ccc(C(CC(=O)Nc2ccc(F)cc2)c2ccccc2)cc1 (stereo not given) -16.8%
O=C(CSc1nnc(-c2ccc(S(=O)(=O)N3CCOCC3)cc2)o1)c1ccccc1F -15.3%
CCCCC(=O)Nc1sc2c(c1C(=O)OCC)CCC(C=O)=C2Cl -6.4%
CCOC(=O)c1c(NC(C)=O)sc2c1CCCNC2=O 12.2%
CC(C)OP(=O)(c1ccc(N(C)C)cc1)C(O)c1ccncc1 (stereo not given) -19.9%
COc1ccc(N2CCN(C(=O)c3csc4ccccc34)CC2)cc1 -8.7%
Cc1ccc(S(=O)(=O)N(Cc2ccccc2)c2ccccc2C(=O)NCc2ccc(Cl)cc2)cc1 22% [this sample at 5 µg/mL]
COc1cc(C(=O)N2CCCN(c3nc4cc(C)ccc4cc3C#N)CC2)cc(OC)c1OC 1.5%
Cc1ccc2cc(C#N)c(N3CCCN(C(=O)C4CCCO4)CC3)nc2c1 (stereo not given) 2.7%
CCOc1ccc2oc(C)c(C(=O)OC(C)C)c2c1 -14.8% [this sample at 5 µg/mL]
O=S(=O)(c1ccc(Cl)cc1)N1CCN(c2ccccn2)CC1 11% [this sample at 5 µg/mL]
Cc1cc([N+](=O)[O-])nn1CC(=O)NNC(=S)Nc1ccc(Cl)cc1 -10.8%
COc1ccc(N2Cc3cccc(C(=O)N4CCN(C(=O)c5ccco5)CC4)c3C2=O)cc1 11.2%
COc1ccc(N2Cc3cccc(C(=O)N4CCOCC4)c3C2=O)cc1 7.2%
Cn1c(SCC(=O)N2CCOCC2)nc2cccnc21 2.2%
CCOC(=O)CSc1nnc(-c2ccc(Br)cc2)o1 5.7% [this sample at 5 µg/mL]
O=C(OCc1ccccc1)Sc1nnc(-c2ccc(Br)cc2)o1 -5.7% [this sample at 5 µg/mL]
